Test [1] in a line: qHTS assay to identify aromatase inhibitors - cell viability counter screen (AID 743084).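 Note: cells stimulated with testosterone during compound exposure; nearly all actives have a fitted effect of over 55% in size.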 On the technique in general: qHTS replaces the single test concentration by a dilution series.
Test [2] has as its target Aryl hydrocarbon receptor (Homo sapiens) (UniProt P35869). As to the kind of experiment: qHTS assay to identify small molecule that activate the aryl hydrocarbon receptor (AhR) signaling pathway (AID 743085).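 For activation: HG2L7.5c1 human HepG2 liver cells with stably integrated DRE-driven firefly reporter; series mostly up to about 70 µM.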 Note: nearly all actives have a fitted effect of over 15% in size. Note: potency is the fitted concentration of half-maximal effect. The procedure, abridged:
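Stably transfected human liver carcinoma cells (HG2L7.5c1; 20 DRE-firefly luciferase) were incubated 5 h, dosed, and kept 24 h at 37C. Agonism was scored from increased luciferase luminescence.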

A short description of test [3]: qHTS assay to identify small molecule that activate the aryl hydrocarbon receptor (AhR) signaling pathway - cell viability counter screen (AID 743086).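 Note: HepG2 liver cells carrying the AhR DRE luciferase reporter; series mostly up to about 70 µM; nearly all actives have a fitted effect of over 45% in size.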 The method, boiled down:
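Cytotoxicity counter screen: CellTiter-Fluor signal (30 min, 37 C) in 4000 HepG2 cells/well carrying the DRE-luciferase reporter, following 24 h compound exposure at 37 C.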

Test [4] addresses Peroxisome proliferator-activated receptor gamma (Homo sapiens) (UniProt P37231). As to the kind of experiment: qHTS assay to identify small molecule agonists of the peroxisome proliferator-activated receptor gamma (PPARg) signaling pathway (AID 743094; active = well fitted activation curve with a large enough effect in the signal ratio in the repeat runs, not every such curve was filed as active; the % refers to the signal ratio). The procedure, abridged:
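Following 5 h plating at 37C, PPARg-bla HEK293H cells receive compound or DMSO for 17 h; fluorescence intensity is recorded after LiveBLAzer B/G loading for 1 h at room temperature.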

Test [5] can be described thus: qHTS assay to identify small molecule antagonists of the peroxisome proliferator-activated receptor gamma (PPARg) signaling pathway - cell viability counter screen (AID 743194). Note: nearly all actives have a fitted effect of over 55% in size. Note: potency is the fitted concentration of half-maximal effect. The procedure, abridged: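 Viability was measured as CellTiter-Glo luminescence in GeneBLAzer PPARg UAS-bla HEK293H cells. These cells had been exposed 17 h at 37 C to compounds together with rosiglitazone at 50 nM final, with the beta-lactamase readout taken in the same wells.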

Test [6] in a line: qHTS assay for small molecule agonists of the antioxidant response element (ARE) signaling pathway (AID 743202; active = well fitted activation curve with a large enough effect in the signal ratio in the repeat runs, not every such curve was filed as active; the % refers to the signal ratio; note: potency is the fitted concentration of half-maximal effect). The procedure, abridged: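 Quantitative high-throughput format in HepG2 cells bearing an integrated ARE-beta-lactamase reporter. Compound exposure lasted 16 h at 37 C, and fluorescence was read 2 h after adding LiveBLAzer B/G substrate at room temperature.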
The nature of test [7]: qHTS assay for small molecule agonists of the antioxidant response element (ARE) signaling pathway - cell viability counter screen (AID 743203; calls by dose curve; note: nearly all actives have a fitted effect of over 55% in size). The procedure, abridged:
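Compounds in DMSO were pinned onto ARE-bla HepG2 cells plated 5 hrs earlier at 2,000 cells/well. Sixteen hours later at 37C/5% CO2, CellTiter-Glo was added and luminescence measured after 30 min at room temperature.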

The nature of test [8]: qHTS assay for small molecule activators of the heat shock response signaling pathway - cell viability counter screen (AID 743209). Note: nearly all actives have a fitted effect of over 50% in size. The method, boiled down: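 Counter screen for cytotoxicity in HeLa HSE-bla reporter cells. Treatment was 5 h at 37 C; viability was detected by luminescent ATP assay (CellTiter-Glo) in the same wells as the beta-lactamase read.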
Test [9] is described as follows: qHTS assay for small molecule activators of the heat shock response signaling pathway (AID 743210; active = well fitted activation curve with a large enough effect in the signal ratio in the repeat runs, with a control signal flat, not every such curve was filed as active; the % refers to the signal ratio;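 note: HeLa cells with beta-lactamase reporter driven by heat shock elements; series mostly up to about 63 µM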). The procedure, abridged:
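HeLa HSE-bla cells, overnight plating; cpd in DMSO 5 h, 37 C; LiveBLAzer B/G FRET substrate 2.5 h RT; fluorescence intensity read.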

In test [10] the target is Peroxisome proliferator-activated receptor gamma (Homo sapiens) (UniProt P37231). Description: qHTS assay to identify small molecule antagonists of the peroxisome proliferator-activated receptor gamma (PPARg) signaling pathway (AID 743191; calls by dose curve; note: nearly all actives have a fitted effect of over 30% in size; note: potency is the fitted concentration of half-maximal effect). The method, boiled down:
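Beta-lactamase reporter under UAS control in HEK293H PPARg-bla cells; compound treatment 17 h at 37C. Read-out: fluorescence intensity after 1 h room-temperature incubation with LiveBLAzer B/G FRET substrate.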

Records with an inconclusive call do not appear. A number with no mark means an inactive call. Active and inactive are the calls of the source. Unless noted, calls come from the whole dose curve; as a rule, active = well fitted curve in the direction sought with a large enough effect in the repeat runs; inconclusive = weak or mixed curves; inactive = no such curve, though single readings can be large; an effect the other way counts as inactive or inconclusive.

Chain of Aryl hydrocarbon receptor (Homo sapiens) (P35869 whole entry, looked up): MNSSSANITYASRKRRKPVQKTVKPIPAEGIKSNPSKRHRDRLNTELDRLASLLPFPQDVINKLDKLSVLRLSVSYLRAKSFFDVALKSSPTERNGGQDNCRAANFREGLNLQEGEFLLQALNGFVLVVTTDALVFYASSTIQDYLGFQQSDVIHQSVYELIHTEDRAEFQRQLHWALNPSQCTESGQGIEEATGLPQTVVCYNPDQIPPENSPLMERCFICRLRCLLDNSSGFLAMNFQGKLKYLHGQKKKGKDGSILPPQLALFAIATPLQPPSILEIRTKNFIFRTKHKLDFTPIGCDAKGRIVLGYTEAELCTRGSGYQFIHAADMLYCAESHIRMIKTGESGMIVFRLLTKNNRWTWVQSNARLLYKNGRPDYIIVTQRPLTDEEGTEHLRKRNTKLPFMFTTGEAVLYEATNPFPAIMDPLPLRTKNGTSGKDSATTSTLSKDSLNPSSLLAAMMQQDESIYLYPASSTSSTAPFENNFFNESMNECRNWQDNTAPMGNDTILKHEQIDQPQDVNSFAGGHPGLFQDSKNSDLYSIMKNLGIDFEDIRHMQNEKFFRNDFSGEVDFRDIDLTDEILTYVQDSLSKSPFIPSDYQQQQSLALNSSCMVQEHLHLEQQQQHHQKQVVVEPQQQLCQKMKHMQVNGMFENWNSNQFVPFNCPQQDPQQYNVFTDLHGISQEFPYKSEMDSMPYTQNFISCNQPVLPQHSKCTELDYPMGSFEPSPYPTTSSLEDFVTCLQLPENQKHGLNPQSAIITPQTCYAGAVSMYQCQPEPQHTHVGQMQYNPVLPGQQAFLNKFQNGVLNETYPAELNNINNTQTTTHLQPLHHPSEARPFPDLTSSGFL
Chain of Peroxisome proliferator-activated receptor gamma (Homo sapiens) (P37231 whole entry, looked up): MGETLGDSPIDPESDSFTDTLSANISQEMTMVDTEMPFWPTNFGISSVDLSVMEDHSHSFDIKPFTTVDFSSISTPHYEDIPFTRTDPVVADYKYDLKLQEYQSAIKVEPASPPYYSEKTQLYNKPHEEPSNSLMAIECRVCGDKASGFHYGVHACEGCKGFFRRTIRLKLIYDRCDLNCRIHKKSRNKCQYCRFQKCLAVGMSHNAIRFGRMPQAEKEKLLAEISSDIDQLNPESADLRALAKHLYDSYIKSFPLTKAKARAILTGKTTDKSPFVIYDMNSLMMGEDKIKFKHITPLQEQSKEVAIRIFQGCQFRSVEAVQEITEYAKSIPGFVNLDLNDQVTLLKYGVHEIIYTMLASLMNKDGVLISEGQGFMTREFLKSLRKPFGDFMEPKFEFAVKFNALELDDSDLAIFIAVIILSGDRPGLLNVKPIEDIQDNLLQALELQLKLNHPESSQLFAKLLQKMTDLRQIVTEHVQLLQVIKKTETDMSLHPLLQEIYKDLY

With `O=C(CC(=O)c1ccccc1)c1ccccc1`, the Potency result in test [1], in [3], in test [4], in test [5], in test [7] and in test [8] was “inactive” each time. The Potency in test [2] is 65.7 µM (active); in test [6], 23.3 µM (active). Further, the molecule was called inactive in test [9].

Consider `NCCCN(CCO)CCO`, for which the Potency result in test [1], in [2], in test [3], in test [4], in test [10] and in [5] was “inactive” in each case. Further, the Potency result in test [7] and in test [8] was “inactive” each time. In test [9], the call was inactive.

As to `CCCCOCCOCCOCCOCCO`, the Potency result in [1], in test [2], in test [3], in test [5], in test [6] and in [7] was “inactive” each time. Moreover, the Potency result in [8] is “inactive”. Besides, in test [9], the molecule was called inactive.

Regarding `COCCOCCOCCOCCOC`, the Potency entry in [1], in test [2], in [3], in test [10], in test [5] and in test [6] was “inactive” in each case. Besides, the Potency entry in [7] and in [8] was “inactive” throughout.

Regarding `CC(C)NCC(O)c1cc(O)cc(O)c1` (centres undefined), the Potency result in test [1], in test [2], in test [3], in [10], in test [5] and in [7] was “inactive” throughout. In addition, the Potency result in [8] was “inactive”. Further, in [9], the outcome was inactive.

As to `CN(C)CCCNCCCN`, the Potency result in test [1], in [2], in test [3], in test [4], in test [7] and in test [8] was “inactive” each time. In addition, the molecule was called inactive in [9].

In the case of `CC(C)(C)c1ccc(OCC2CO2)cc1` (centres undefined), the Potency entry in test [1], in test [2], in test [3], in [5], in test [6] and in test [7] was “inactive” throughout. Further, the Potency entry in test [8] was “inactive”.

For the molecule `CC(C)(C)C1CCCCC1O` (centres undefined), the Potency result in [1], in test [2], in [3], in [10], in [5] and in [6] was “inactive” throughout. The Potency entry in test [7] and in test [8] was “inactive” throughout. In test [9], the molecule was called inactive.

Take `O=C(Nc1ccccc1)OCC(CN1CCCCC1)OC(=O)Nc1ccccc1` (centres undefined): the Potency entry in [1], in test [2], in test [3], in test [5], in test [7] and in test [8] was “inactive” each time. In addition, the Potency in test [10] was 16.8 µM (active). The result in [9] was inactive.

Consider `CN(C(=O)CCCOc1ccc2[nH]c(=O)ccc2c1)C1CCCCC1`, for which the Potency entry in test [1], in test [2], in test [3], in test [5], in test [6] and in test [7] was “inactive” each time. Besides, the Potency entry in [8] was “inactive”. In addition, the molecule was classed as inactive in [9].

On to `O=C(O)COC(=O)Cc1ccccc1Nc1c(Cl)cccc1Cl`, for which the Potency entry in test [1], in test [2], in test [3], in test [5], in [6] and in test [7] was “inactive” in each case. The Potency result in test [8] is “inactive”. Moreover, in test [9], the molecule was called inactive.

In the case of `CCCCC(CC)COCCCN` (centres undefined), the Potency entry in test [1], in [2], in test [3], in test [5], in test [6] and in test [7] was “inactive” in each case. Also, in [8], the Potency result is “inactive”.

In the case of `CC(=O)Nc1ccc(/C=N/NC(N)=S)cc1`, the Potency entry in [1], in test [2], in test [3], in test [10], in [5] and in [6] was “inactive” throughout. Besides, the Potency entry in test [7] and in test [8] was “inactive” in each case. The molecule was called inactive in test [9].

Consider `O=C(O)Cc1sc(-c2ccccc2)nc1-c1ccc(Cl)cc1`, for which the Potency entry in test [1], in test [3], in [5], in test [6], in [7] and in [8] was “inactive” throughout. In addition, the Potency in test [2] was 10.6 µM (active). Besides, the outcome in test [9] was inactive.

As to `CN1CCC(=C2c3ccccc3C=Cc3ccccc32)CC1`, the Potency entry in [1], in test [2], in [3], in [4], in test [6] and in test [7] was “inactive” each time. Also, the Potency entry in test [8] is “inactive”. In test [9], the outcome was inactive.

As for `CCCCOc1ccc(CC(=O)NO)cc1`, the Potency entry in test [1], in [2], in test [3], in test [10], in test [5] and in test [7] was “inactive” each time. Moreover, the Potency entry in [8] is “inactive”. Also, the outcome in test [9] was inactive.

With `Cc1ccc2c(ccc3ccccc32)c1`, the Potency entry in test [1], in [2], in test [3], in test [4], in test [6] and in [7] was “inactive” in each case. Also, the Potency entry in [8] was “inactive”. Besides, the molecule was classed as inactive in [9].

`NC1CCN(c2nc3c(cc2F)c(=O)c(C(=O)O)cn3-c2ccc(F)cc2F)C1` (centres undefined): the Potency entry in test [1], in test [2], in test [3], in [5], in test [7] and in test [8] was “inactive” throughout. The Potency in test [6] was 26.6 µM (active).

`C=C(C)C(=O)OCCN(C)C`: the Potency result in test [1], in [2], in [3], in test [10], in test [5] and in test [7] was “inactive” throughout. For the same molecule, in [8], the Potency entry was “inactive”. Further, the result in test [9] was inactive.

For `CCCCCCCCCCCCC(=O)O`, the Potency entry in test [1], in test [2], in test [3], in [5] and in [7] was “inactive” in each case.

`OC(CCN1CCCCC1)(c1ccccc1)C1CCCCC1` (centres undefined): the Potency entry in test [1], in test [2], in test [3], in test [4], in test [6] and in test [7] was “inactive” in each case. In addition, in test [8], the Potency entry is “inactive”. For the same molecule, the call in [9] was inactive.

With `S=C(S)NCCNC(=S)S`, the Potency result in test [1], in test [2], in test [3], in [5], in test [7] and in [8] was “inactive” each time. The Potency in test [6] was 60 µM (active). Moreover, in test [9], the molecule was called inactive.

With `FC(F)(F)C(F)(F)C(F)(F)C(F)(F)C(F)(F)C(F)(F)CCI`, the Potency entry in test [1], in test [2], in [3], in test [5], in test [6] and in [7] was “inactive” throughout. Further, the Potency result in test [8] was “inactive”. Besides, the molecule was called inactive in [9].

In the case of `O=C(O)Cc1cc(I)c(Oc2ccc(O)c(I)c2)c(I)c1`, the Potency entry in test [1], in test [2], in test [3] and in test [8] was “inactive” in each case. For the same molecule, the Potency is 24.5 µM (active) in [5] and 15.4 µM (active) in test [6].

With `CC(=O)O[C@@H]1C(=O)O[C@@H]2[C@H]1OC(=O)[C@@H]2OC(C)=O`, the Potency result in test [1], in test [2], in [3], in test [5], in [7] and in test [8] was “inactive” throughout. The Potency in test [6] was 10.6 µM (active). Also, the outcome in test [9] was inactive.

In the case of `COc1ccccc1OC(=O)Oc1ccccc1OC`, the Potency result in test [1], in [2], in [3], in test [5], in [6] and in test [7] was “inactive” each time. In addition, the Potency result in test [8] is “inactive”. The call in test [9] was inactive.

Take `CN1CCN(C2=Nc3ccccc3Sc3ccc(Cl)cc32)CC1`: the Potency entry in test [1], in test [2], in test [3], in test [10], in test [5] and in test [6] was “inactive” each time. For the same molecule, the Potency entry in [7] and in test [8] was “inactive” in each case. The call in test [9] was inactive.

Take `CN1CCC(OC(c2ccccc2)c2ccccc2)CC1`: the Potency entry in test [1], in [2], in test [3], in test [5], in test [6] and in test [7] was “inactive” in each case. In addition, the Potency entry in [8] was “inactive”. In addition, the outcome in test [9] was inactive.

Regarding `CC(=O)CC(=O)c1ccccc1`, the Potency result in [1], in [2], in [3], in test [10], in test [5] and in test [6] was “inactive” in each case. In addition, the Potency entry in test [7] and in [8] was “inactive” in each case. Further, in test [9], the call was inactive.

The values above are taken from PubChem BioAssay (Tox21).
